Screening data: PubChem, ICCB-Longwood Screening Facility, Harvard Medical School
S aureus helic: blocks Staphylococcus aureus DNA helicase; purified S. aureus helicase, fluorescence unwinding assay; inhibition, % (concentration not given with the values); 120,000 compounds, 0.05% hits; AID 485395; in the data active = inhibition above about 25%, passing the limit was not always enough
Sa growth inh: S. aureus growth inhibition; 170,000 compounds, 0.53% hits; relative growth, % (no concentration beside the values); S. aureus RN4220 growth, OD600, 20 h, 42 °C; active compounds read low;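 active = relative growth at most 50% at the other temperature and 20+ points below 30 °C, or under 10% at both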
Large screens that a line does not name were inactive; ! = a repeat was not active. Many of the other results were omitted from the sample, so hits are more common in it than they were.

O=c1[nH]c(=O)c2nc3cc(C(F)(F)F)ccc3nc2[nH]1	Sa growth inh 2.5
CN1CCc2c(-c3cccs3)nc(OCc3ccccc3Br)c(C#N)c2C1	none
CC(C)(C)c1ccc(Cn2c(N)nc3ccccc32)cc1	Sa growth inh 6.3
CCOC(=O)c1ccc(NC(=O)c2ccc(=O)[nH]c2)cc1	none
O=C(Nc1ncnc2sccc12)C1CCCCC1	Sa growth inh 4.5
O=C1NC(=O)/C(=C\C=C\c2ccccc2)S1	none (no result: Sa growth inh)
Nc1nc(-c2ccc3c(c2)CCCC3)cs1	none
O=C(Nc1ncc(Cc2ccccc2Cl)s1)c1ccco1	none (no result: Sa growth inh)
Cc1csc2nc(O)c(C(=O)NCCCN3CCOCC3)c(=O)n12	none
CO[C@@]1(NC(=O)CSCC#N)C(=O)N2C(C(=O)O)=C(CSc3nnnn3C)CSC21 (stereo not given in full)	Sa growth inh -0.6 (no result: S aureus helic)
Cc1onc(-c2ccccc2)c1C(=O)NC1CCCCC1NC(=O)c1c(-c2ccccc2)noc1C (stereo not given)	none
CC(NC(=O)Cc1ccccc1)C(c1ccccc1)N1CCOCC1 (stereo not given)	none
Cc1nc2c(C(=O)NCCc3ccc(Cl)cc3)c[nH]n2c(=O)c1Cc1ccccc1F	Sa growth inh 1.1 (no result: S aureus helic)
CO[C@@]1(NC(=O)Cc2cccs2)C(=O)N2C(C(=O)O)=C(COC(N)=O)CS[C@@H]21	Sa growth inh -1.0 (no result: S aureus helic)
N#C/C(=C\c1ccc(N2CCCC2)o1)c1ccccc1	none
CCN(c1ccccc1)c1nnc(NC(=O)Nc2cccc(OC)c2)s1	none
Cc1ccc(C)c(NC(=O)c2ccccc2)c1	none
CCS(=O)(=O)c1ncc(Cl)c(C(=O)Nc2c(C(=O)Nc3cccc(C)c3)oc3ccccc23)n1	none (no result: S aureus helic)
CCOC(=O)c1c(C)csc1NC(=O)CSCC(=O)O	none (no result: S aureus helic)
Oc1ccc(Br)cc1C1CC(c2ccccc2)=NC(c2ccco2)N1 (stereo not given)	Sa growth inh 2.5
CC(=O)N1CCN(c2ccc(OC[C@H]3CO[C@](Cn4ccnc4)(c4ccc(Cl)cc4Cl)O3)cc2)CC1	Sa growth inh 1.2! (no result: S aureus helic)
O=C(Oc1ccc(C2SCCS2)cc1)c1cccc(C(F)(F)F)c1	none
COc1ccc(NC(=O)CN2CCC(c3nc4ccc(Cl)cc4[nH]3)CC2)c(OC)c1	none
O=COCC1OC(OC=O)C(Nc2ccccc2)C(OC=O)C1OC=O (stereo not given)	none
Oc1c(CN2CCCCC2)ccc2cccnc12	none
CC(O)CN=c1cc(-c2ccccc2)oc2ccc(Cl)cc12 (stereo not given)	none
Nn1c(Cc2ccccc2F)nnc1SCc1cc(=O)n2ccsc2n1	none
CCCCNC(=S)Nc1ccc(OC)cc1	none
Cc1cc(C(=O)NCc2ccc(Cl)cc2)on1	none
O=C(O)/C=C/C(=O)Nc1ccc(SC(F)(F)F)cc1	none
CN(C(=O)C1CCN(c2ncnc3c2nc2n3CCCCC2)CC1)c1ccccc1	none
CC(=O)NC(=O)/C(C#N)=C/N1CCN(Cc2ccccc2)CC1	none
CCn1c(=NC(=O)c2cccs2)sc2cc(OC)c(OC)cc21	none
CCOC(=O)CC1(O)CCOC(C)(C)C1 (stereo not given)	none
CC1CCN(S(=O)(=O)c2ccc(NC(=O)Nc3ccccc3)cc2)CC1	Sa growth inh 31
Cc1cc(C)cc(Nc2nc3cc(Cl)c(Cl)cc3nc2-n2nc(C)cc2C)c1	none (no result: S aureus helic)
O=c1ccc(-c2ccc(Cl)cc2)n[nH]1	none
Cc1cc(N2CCCC2)nc(-n2nc(C)cc2C)n1	Sa growth inh 7.7
O=c1[nH]cc(F)c(=O)[nH]1	Sa growth inh -0.5 (no result: S aureus helic)
O=C(NC1CCCC1)c1noc2ncnc(N3CCOCC3)c12	none
COc1ccc(C(c2cc3c(cc2O)OCO3)N2CCOCC2)cc1 (stereo not given)	Sa growth inh 1.8
CCOC(=O)N=c1oc2cc(Cl)c(Cl)cc2o1	none
COC(=O)COc1ccccc1OC	none
O=C(Oc1cccc2cccnc12)c1ccccc1	Sa growth inh 1.7!
c1cc2c(cc1C1CCCCC1)c1c3n2CCCNC3CCC1 (stereo not given)	Sa growth inh -0.8
CCCn1c(NC(=O)C2CCCC2)nc2ccccc21	Sa growth inh -0.9
CC[C@H]1OC(=O)[C@H](C)[C@@H](O[C@H]2C[C@@](C)(OC)[C@@H](O)[C@H](C)O2)[C@H](C)[C@@H](O[C@@H]2O[C@H](C)C[C@H](N(C)C)[C@H]2O)C(C)(O)C[C@@H](C)CN(C)[C@H](C)[C@@H](O)[C@]1(C)O (stereo not given in full)	Sa growth inh -0.4 (no result: S aureus helic)
Cc1nc2c(C(=O)NCc3ccccc3Cl)cnn2c(C)c1Cc1ccccc1	none (no result: S aureus helic)
O=C(Oc1cccc2cccnc12)c1cc(C(F)(F)F)cc(C(F)(F)F)c1	Sa growth inh 1.3 (no result: S aureus helic)
Nc1ccn([C@@H]2O[C@H](CO)[C@@H](O)C2O)c(=O)n1 (stereo not given in full)	none (no result: S aureus helic)
CCn1cnc2cc(NCc3cccc(OC)c3)ccc21	none
Cc1cc(C)c2cccnc2c1O	Sa growth inh 3.0
CC(C)S(=O)(=O)c1oc(-c2ccc(F)cc2)nc1S(=O)(=O)c1ccccc1	Sa growth inh 1.3 (no result: S aureus helic)
CC1(C)S[C@@H]2[C@H](NC(=O)C(C(=O)O)c3ccccc3)C(=O)N2[C@H]1C(=O)O (stereo not given in full)	Sa growth inh 0.0 (no result: S aureus helic)
